Test results: PubChem BioAssay (NCI)
This is part of a sample that, as a whole, favours compounds with a hit. Of some 83,000 tested, about 20% had one in any assay.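 For each line, cells grew in 96-well plates with the test compound present at a single concentration for 48 hours.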 A number with no mark means an inactive call. The source made the active and inactive calls. How the source made its calls: active means growth percent below 10; inactive means the rest.

What follows are compounds tested on HL-60(TB) leukemia (assay: NCI-60 one-dose screen, 48 h (100 = growth as untreated, 0 = no growth, -100 = all killed)). Conditions: 10 µM unless noted.

In order of rising growth:
1. O=C1/C(=C\c2ccc(Br)o2)SC(=S)N1CCc1ccc(O)cc1  42.2%
2. Cc1cc2c(C(C)C)c(O)c(O)c(C=NCCCCC(=O)O)c2c(O)c1-c1c(C)cc2c(C(C)C)c(O)c(O)c(C=NCCCCC(=O)O)c2c1O  42.6%
3. COc1cc(NC(=O)c2cc3ccccc3nc2Nc2ccc(F)cc2)cc(OC)c1OC  47.2%
4. NC(=S)N/N=C(/c1cccs1)C1CC1  79.9%
5. O=C(CN1CCN(C(=O)c2ccccc2)CC1)Nc1ccccc1SCc1ccccc1  80.5%
6. c1cc[n+](Cc2ccnc3ccccc23)cc1  84.7%
7. CSc1ncnc2c1ncn2C1CCCO1 (stereo unspecified)  99.9%
8. O=S(=O)(NCCNc1nccc(-c2c(-c3cccc(F)c3)nc3occn23)n1)c1ccc(Br)cc1  103%
9. O=c1[nH]c(NCc2nnnn2-c2ccc(Br)cc2)nc2sc3c(c12)CCCC3  103%
10. O=C(O)COc1ccccc1F  104%
11. O=C(O)c1cc([N+](=O)[O-])ccc1Br  105%
12. COc1ccc(C(=O)CSc2nnc(-c3cc(-c4ccccc4)nc4ccccc34)o2)cc1  111%
13. COc1ccc(C2CCCCC2=O)cc1 (stereo unspecified)  122%

For `C=C1C(=O)O[C@H]2[C@H]1CC/C(COC(=O)c1cc3ccccc3o1)=C\CC[C@@]1(C)O[C@@H]21`, the growth was -2.94% (active).
`CCc1ccc(CCC(=O)Nc2ncc(Cc3ccccc3)s2)o1` was tested, and the growth was -40% (active).
`O=C(/C=C/c1ccco1)Nc1ncc(Cc2ccc(F)cc2)s1` was tested, and the growth was -41.6% (active).
